Source: PubChem BioAssay (National Center for Advancing Translational Sciences (NCATS))
Rows were chosen to be rich in hits. Some 16% of all compounds tested hit in one or more screens of this group.
TDP1 inh – qHTS Assay for Inhibitors of Tyrosyl-DNA Phosphodiesterase (TDP1). Potency, µM (top dose mostly 130 µM), hits mostly inhibitors. Tyrosyl-DNA phosphodiesterase 1 (Homo sapiens), Q9NUW8. recombinant TDP1, AlphaScreen DNA substrate cleavage. 0.28% of 350,000 active; note: nearly all actives have a fitted effect of over 40% in size
Target sequence (Q9NUW8 whole entry, looked up): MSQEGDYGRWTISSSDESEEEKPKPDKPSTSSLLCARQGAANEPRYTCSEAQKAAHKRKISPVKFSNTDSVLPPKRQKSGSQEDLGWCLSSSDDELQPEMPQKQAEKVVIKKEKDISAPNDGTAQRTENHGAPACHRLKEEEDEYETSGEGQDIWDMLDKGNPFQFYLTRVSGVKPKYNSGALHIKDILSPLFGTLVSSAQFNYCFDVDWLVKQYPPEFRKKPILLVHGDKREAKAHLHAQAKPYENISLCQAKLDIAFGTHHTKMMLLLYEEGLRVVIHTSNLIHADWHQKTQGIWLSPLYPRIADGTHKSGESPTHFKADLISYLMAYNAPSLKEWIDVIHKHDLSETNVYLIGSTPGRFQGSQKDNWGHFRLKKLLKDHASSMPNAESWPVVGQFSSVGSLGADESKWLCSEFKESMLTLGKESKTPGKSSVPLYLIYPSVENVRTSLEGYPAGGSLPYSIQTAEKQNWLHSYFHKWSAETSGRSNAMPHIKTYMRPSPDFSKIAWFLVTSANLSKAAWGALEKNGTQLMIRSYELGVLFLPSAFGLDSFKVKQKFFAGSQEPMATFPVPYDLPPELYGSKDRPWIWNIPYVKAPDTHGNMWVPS
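Tdp1 1 nM final; 15 min RT w/ cpd; substrate 15 nM, 5 min; beads 10 ug/ml, 10 min; AlphaScreen read. Neg ctrl: no enzyme.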
uPA generation – qHTS for Inhibitors of Cell Surface uPA Generation. cell surface uPA generation assay, qHTS. Potency, µM (series often up to 38.3 µM), usual class: inhibitors. 0.31% of 330,000 active. AID 540303, 2011; active = well fitted inhibition curve with a large enough effect; inconclusive = small, poorly fitted or top-dose-only effect; inactive = no such curve, though single readings can be large or run the other way; tested in mouse RAW 264.7 cells; note: nearly all actives have a fitted effect of over 55% in size
DT40 TDP1 no CPT – qHTS for Inhibitors of human tyrosyl-DNA phosphodiesterase 1 (TDP1): qHTS in cells in absence of CPT. 15% of 420,000 active. Potency, µM (titrated, usually from 46.2 µM), most hits filed as inhibitors. DT40 Tdp1-/- hTDP1 cells, no CPT, ATP luminescence, 48 h; note: nearly all actives have a fitted effect of over 55% in size
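Readout: luminescence from CellTiter-Glo after 30 min in the dark at RT. Cells: DT40 Tdp1-/- with stable hTDP1, 400/well. Exposure: compounds alone, ≥48 hr, 37 °C.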
miR-21 act – qHTS Assay for Modulators of miRNAs and/orActivators of miR-21; HeLa miR-21 FLuc reporter, luciferase, 48 h; Potency, µM (titrated, usually from 38.3 µM), usual class: activators; 340,000 tested, under 10 active; AID 2288, 2010;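 note: miR-21 action dims this reporter so a rising signal means less miR-21 action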
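HeLa cells endogenously expressing miR-21, stably carrying CMV-driven firefly luciferase with a downstream miR-21 binding site, 2000 cells/well. Titrations up to approximately 40 uM, 48 hours; luciferase luminescence read.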
TDP1 cell CPT – qHTS for Inhibitors of human tyrosyl-DNA phosphodiesterase 1 (TDP1): qHTS in cells in presence of CPT. chicken DT40 Tdp1-/-;hTDP1 cells + 20 nM CPT, ATP luminescence, 48 h. Potency, µM (highest dose often 46.2 µM), usual class: inhibitors. 12% of 420,000 active. AID 686979, 2013; note: nearly all actives have a fitted effect of over 55% in size
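Chicken DT40 Tdp1-/- cells complemented with human TDP1, 400 cells/well, exposed to compounds plus 20 nM camptothecin for at least 48 h at 37 C; viability read as ATP content by CellTiter-Glo luminescence.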
Each line names hits and unclear results; the compound was inactive in the other large screens. Unless noted, calls come from the whole dose curve; as a rule, active = well fitted curve in the direction sought with a large enough effect; inconclusive = small, poorly fitted or top-dose-only effect, or another doubt; inactive = no such curve, though single readings can be large; an effect the other way counts as inactive or inconclusive.

CCc1nc(N)c(C#N)c(-c2ccc(OC)c(OC)c2)c1C	DT40 TDP1 no CPT inconclusive
CCOC(=O)c1cnc(Nc2nc3ccccc3o2)nc1C	DT40 TDP1 no CPT 3.2µM, TDP1 cell CPT 3.2µM (no result: uPA generation)
O=C(c1ccc2c(=O)n(CCc3ccccc3)c(=O)[nH]c2c1)N1CCN(c2ccc(F)cc2)CC1	DT40 TDP1 no CPT 13µM, miR-21 act inconclusive, TDP1 cell CPT 12µM
O=C1CC(c2cccs2)c2ccc3ccccc3c2N1 (stereo not drawn)	TDP1 cell CPT inconclusive
NC(CO)C(O)c1ccc([N+](=O)[O-])cc1 (stereo not drawn)	none
Cc1ccc(N=Nc2ccc(O)c3ncccc23)cc1C	uPA generation inconclusive, DT40 TDP1 no CPT 2.3µM, TDP1 cell CPT 2.3µM
COCCn1c(N)c(S(=O)(=O)c2cccs2)c2nc3ccccc3nc21	none
COc1ccc(CNC(=O)c2ccc3c(c2)N(Cc2cc(C)ccc2C)C(=O)CS3)cc1	DT40 TDP1 no CPT inconclusive, TDP1 cell CPT inconclusive (no result: uPA generation)
COCCOC(=O)C(C#N)c1nc2ccccc2nc1N1CCN(Cc2ccccc2)CC1 (stereo not drawn)	DT40 TDP1 no CPT 16µM, TDP1 cell CPT 23µM
COc1ccc(N/N=C(\C#N)C(=N)SCc2ccccc2)cc1	uPA generation inconclusive, DT40 TDP1 no CPT 7.31µM, TDP1 cell CPT 4.61µM
Cc1ccc(Nc2c(-c3ccc(C)o3)nc3ncccn23)cc1	none (no result: TDP1 inh)
COc1cc2c(cc1OC)-c1nncn1C(C)(C)C2	none
Cc1nc(NC(=O)c2ccccc2)sc1-c1csc(Nc2ccc(C(=O)O)cc2)n1	DT40 TDP1 no CPT 12µM, TDP1 cell CPT 21µM
Cc1ccc(-n2ncc3c2CC(C)(C)CC3NC(=O)CCc2ccncc2)cc1 (stereo not drawn)	TDP1 inh 22µM, DT40 TDP1 no CPT inconclusive, TDP1 cell CPT inconclusive
COc1cc(Cn2c3ccc(NC(=O)NCc4ccc(F)cc4)cc3c(=O)n2C)ccc1F	DT40 TDP1 no CPT 5.2µM, TDP1 cell CPT 5.8µM (no result: TDP1 inh, uPA generation, miR-21 act)
O=C(NCC1(N2CCCCC2)CCCC1)c1cnn(-c2nccc(-c3cccs3)n2)c1C1CC1	none (no result: TDP1 inh, uPA generation, miR-21 act)
COc1c(C)c2c(c(O)c1C/C=C(\C)CCC(=O)OCCN1CCOCC1)C(=O)OC2	DT40 TDP1 no CPT 0.17µM, TDP1 cell CPT 0.13µM (no result: TDP1 inh, uPA generation, miR-21 act)
CCC1(c2ccc(Cl)cc2)NC(=O)N(CC(=O)NC2CCCC(C)C2C)C1=O (stereo not drawn)	DT40 TDP1 no CPT 25.9µM, TDP1 cell CPT 23.1µM (no result: miR-21 act)
COc1ccc(CN2CCN(S(=O)(=O)c3ccccc3)CC2)c(OC)c1	DT40 TDP1 no CPT 15µM, TDP1 cell CPT inconclusive (no result: uPA generation)
O=C(N/N=C/c1ccccc1O)c1cccc(C(F)(F)F)c1	TDP1 inh inconclusive, DT40 TDP1 no CPT 3.26µM, miR-21 act inconclusive, TDP1 cell CPT 5.17µM
O=C(OCCN(C1=NS(=O)(=O)c2ccccc21)c1ccccc1Cl)c1ccc(Cl)cc1	DT40 TDP1 no CPT inconclusive, TDP1 cell CPT 18.4µM (no result: uPA generation)
Cc1occc1C(=O)Nc1ccc(OCc2ccccc2)cc1	DT40 TDP1 no CPT 16µM
